Where “and” joins values, the source holds several entries; their conditions need not be identical. Equal values may be shown once. Unmarked numbers belong to inactive results. Results filed as inconclusive are left out. Calls of active or inactive are those of the source. Unless noted, calls come from the whole dose curve; as a rule, active = well fitted curve in the direction sought with a large enough effect; inconclusive = small, poorly fitted or top-dose-only effect, or another doubt; inactive = no such curve, though single readings can be large; an effect the other way counts as inactive or inconclusive.

In experiment [1] the target is Luciferin 4-monooxygenase (Photinus pyralis) (UniProt P08659). As to the kind of experiment: Biochemical firefly luciferase enzyme assay for NPC (AID 624030). Note: nearly all actives have a fitted effect of over 70% in size. Note: potency is the fitted concentration of half-maximal effect. The essentials:
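Direct inhibition of firefly luciferase enzyme (10 nM final, 50 mM Tris Acetate) assessed by luminescence within 5 minutes. Percent activity scaled between DMSO and PTC124 positive control, with concentration-effect curves classified by fit quality and response.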

For experiment [2], the target named is Thyroid hormone receptor beta (Homo sapiens) (UniProt P10828). As to the kind of experiment: qHTS assay for small molecule antagonists of thyroid hormone receptor beta signaling (AID 588547; active = well fitted inhibition curve with a large enough effect in the signal ratio, with a control signal flat, not every such curve was filed as active; the % refers to the signal ratio; note: potency is the fitted concentration of half-maximal effect;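 for activity change % (negative = inhibition): cells stimulated with 0.4 nM T3 agonist during compound exposure; series mostly up to about 77 µM; % is set by controls: 0 for no effect and ±100 for the full control effect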). The conditions noted are these: TR-UAS-bla HEK293, beta-lactamase ratio, antagonist mode, 18 h. The method in brief: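 Inhibition of T3-driven (0.4nM final) beta-lactamase reporter activity was measured over 0.59 nM to 92 uM compound after 18 h at 37 C. The cells were GripTite HEK293 TR-UAS-bla in charcoal/dextran-stripped serum, with CCF4 ratio read-out and IC50 from Hill fits.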
Sequence of Thyroid hormone receptor beta (Homo sapiens) (P10828 whole entry, looked up): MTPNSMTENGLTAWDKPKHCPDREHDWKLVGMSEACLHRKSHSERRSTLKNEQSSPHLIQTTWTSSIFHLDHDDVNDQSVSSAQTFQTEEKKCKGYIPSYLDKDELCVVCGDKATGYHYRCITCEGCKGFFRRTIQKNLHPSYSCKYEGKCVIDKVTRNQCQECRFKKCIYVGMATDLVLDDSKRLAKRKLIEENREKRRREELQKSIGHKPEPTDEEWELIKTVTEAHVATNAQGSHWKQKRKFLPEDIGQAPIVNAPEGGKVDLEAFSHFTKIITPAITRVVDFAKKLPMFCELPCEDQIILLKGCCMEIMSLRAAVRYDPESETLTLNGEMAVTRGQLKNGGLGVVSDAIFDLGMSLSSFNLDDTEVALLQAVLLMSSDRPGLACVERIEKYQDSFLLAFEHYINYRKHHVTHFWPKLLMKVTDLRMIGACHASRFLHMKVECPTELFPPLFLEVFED

Experiment [3] has as its target Voltage-gated inwardly rectifying potassium channel KCNH2 (Homo sapiens) (UniProt Q12809). In words: qHTS Assay for Small Molecule Inhibitors of the Human hERG Channel Activity (AID 588834).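 Note: top concentration of the series differs between compounds; % is set by controls: 0 for no effect and ±100 for the full control effect; lower thallium flux fluorescence means stronger hERG block; nearly all actives have a fitted effect of over 50% in size.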 The method in brief: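 U2OS cells BacMam-transduced with hERG, 2000 cells/well, compound ~10 min at 37 °C before stimulation buffer. FluxOR thallium flux fluorescence read kinetically on FDSS; decrease indicates block; AC50 from Hill fits.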

Experiment [4] is described as follows: qHTS assay for small molecule agonists of the antioxidant response element (ARE) signaling pathway (AID 651741; active = well fitted activation curve with a large enough effect in the signal ratio; the % refers to the signal ratio; note: % of control where 0% means no effect). The method in brief:
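Quantitative HTS in HepG2 cells stably expressing an ARE-beta-lactamase reporter; 16 h compound exposure at 37 C, followed by 2 h room-temperature incubation with LiveBLAzer B/G FRET substrate and fluorescence measurement.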
(In general: qHTS replaces the single test concentration by a dilution series.)

Experiment [5] can be described thus: qHTS assay for small molecule activators of the p53 signaling pathway (AID 651743; active = well fitted activation curve with a large enough effect in the signal ratio, not every such curve was filed as active; the % refers to the signal ratio; note: series mostly up to about 92 µM; % of control where 0% means no effect). The following applies: HCT-116 p53RE-bla, beta-lactamase FRET ratio, 16 h; stronger effect = higher value. The essentials:
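Read-out is fluorescence intensity from the LiveBLAzer B/G FRET substrate, added for 2 hours at room temperature after HCT-116 p53RE-bla cells had been incubated with compounds for 16 hours at 37 C.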

A short description of experiment [6]: qHTS assay for small molecule activators of the nuclear factor-kappa B (NF-kB) signaling pathway (AID 651749; active = well fitted activation curve with a large enough effect in the signal ratio; the % refers to the signal ratio; note: series mostly up to about 77 µM; % of control where 0% means no effect). The conditions noted are these: NF-kB-bla ME-180 cells, beta-lactamase FRET ratio, 16 h; stronger effect = higher value. The essentials:
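Readout: beta-lactamase reporter driven by an NF-kB response element, detected fluorescently as loss of FRET. Cells were the ME-180 line, treated 16 hr at 37C with pin-transferred compound.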

In experiment [7] the target is Tumor necrosis factor (Homo sapiens) (UniProt P01375). As to the kind of experiment: qHTS assay to identify small molecules that stimulate Tumor Necrosis Factor-alpha (TNF-alpha) secretion (AID 651757; active = well fitted curve in the direction sought with a large enough effect in the signal ratio; the % refers to the signal ratio; note: 0% is about no effect). The essentials:
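Read-out is HTRF, a TR-FRET sandwich of cryptate- and XL665-labeled anti-TNF-alpha antibodies detecting cytokine secreted by THP-1 cells. Cells had been incubated with test compounds at 37 C for 17 hrs beforehand.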

Experiment [8] addresses Peroxisome proliferator-activated receptor alpha (Homo sapiens) (UniProt Q07869). In words: qHTS assay for small molecule agonists of the peroxisome proliferator-activated receptor alpha (PPARalpha) signaling pathway (AID 651778). Note: % of control where 0% means no effect. The following applies: PathHunter PPARalpha complementation, chemiluminescence, 6 h; max response: stronger effect = higher value. The method in brief: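 Chemiluminescence from complemented enzyme reported PPARalpha activation in cells after 6 hr of compound treatment at 37 C. The detection reagent was incubated for 60 min at room temperature, and compounds were scored as agonists.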

Experiment [9] in a line: qHTS assay to identify small molecules that stimulate interleukin-8 (IL-8) secretion (AID 651758; active = well fitted activation curve with a large enough effect in the signal ratio; the % refers to the signal ratio; note: 0% is about no effect). The method in brief: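 Secreted IL-8 measured by TR-FRET sandwich (cryptate and XL665 antibodies) from THP-1 cells exposed to compound overnight (16 hrs, 37 C).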
Experiment [10] in a line: qHTS assay for environmental chemicals that activate the Aryl hydrocarbon Receptor (AhR) signaling pathway (AID 651777). Note: % of control where 0% means no effect; nearly all actives have a fitted effect of over 15% in size. The conditions noted are these: 1A2-DRE human hepatoma cells, luciferase, 24 h; stronger effect = higher value. The essentials:
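Luminescence (One-Glo, 30 min, room temperature) reports AhR-driven luciferase in stably transfected human hepatoma cells bearing DRE and CYP1A2 promoter. Cells (1,200/well) were treated with compound for 24 hr at 37 C in qHTS format.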

The nature of experiment [11]: qHTS assay for small molecule disruptors of the mitochondrial membrane potential - 1 hr assay (AID 651754; calls by dose curve; note: % is set by controls: 0 for no effect and ±100 for the full control effect; nearly all actives have a fitted effect of over 35% in size). The method in brief: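 HepG2, 2,000 cells/well, overnight attachment; cpd or DMSO 1 hr, 37C/5% CO2; Mito-MPS dye 30 min, 37C; fluorescence monomer (490/535) and aggregate (540/590).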
Experiment [12] is described as follows: qHTS assay for small molecule disruptors of the mitochondrial membrane potential - 5 hr assay (AID 651755; calls by dose curve; note: % is set by controls: 0 for no effect and ±100 for the full control effect; nearly all actives have a fitted effect of over 40% in size). The method in brief: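 HepG2, 2,000 cells/well, overnight attach; cpd or DMSO 5 hr, 37C/5% CO2; Mito-MPS 30 min 37C; fluor 490/535 + 540/590 nm.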
Experiment [13] in a line: S16 Schwann cell viability assay (CellTiter-Glo assay) (AID 624031).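 Note: cellular ATP luminescence as a viability measure; series mostly up to about 58 µM; plate controls were DMSO-treated cells for no effect and cell-free wells for full effect; nearly all actives have a fitted effect of over 70% in size.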 The essentials: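 CellTiter-Glo ATP luminescence counter-screen in untransfected S16 rat Schwann cells, 24h compound exposure at 37 degree Celsius after overnight seeding (500-750 cells/well); response scaled between cell-free wells and DMSO (0% activity), curves classed by r2 and magnitude.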
In general terms: Cellular ATP, detected with luciferase, serves as a proxy for viable cell number.

The nature of experiment [14]: S16 Schwann cell PMP22 intronic element firefly luciferase assay (AID 624032).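 Note: series mostly up to about 58 µM; plate controls were DMSO for no effect and PTC124 positive control mean for full effect; nearly all actives have a fitted effect of over 30% in size.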 The essentials: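 Luciferase reporter of PMP22 intronic-element expression in stably transfected S16 rat Schwann cells, read by ONE-Glo luminescence after 24 h compound exposure at 37 C. Activity scaled between DMSO (0%) and positive-control PTC124; concentration-effect curves quality-classified.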

Experiment [15] is described as follows: S16 Schwann cell PMP22 intronic element beta-lactamase assay (AID 624044; calls by dose curve;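 note: 0% = DMSO and -100% = potassium clavulanate positive control; nearly all actives have a fitted effect of over 15% in size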). The method in brief:
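Rat S16 Schwann cells with beta-Lac driven by a PMP22 intronic element, compound-treated 24 h at 37 °C. LiveBLAzer FRET B/G read: 460 nm normalized to potassium clavulanate vs DMSO; 535 nm FRET as viability; concentration-effect curves classified.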

Experiment [16] addresses Glutaminase kidney isoform, mitochondrial (Homo sapiens) (UniProt O94925). In words: qHTS for Inhibitors of Glutaminase (GLS): LOPAC Validation (AID 624146).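 Note: glutamate product detected by oxidase and peroxidase coupled Amplex red fluorescence gain; series mostly up to about 46 µM; % is set by controls: 0 for no effect and ±100 for the full control effect; nearly all actives have a fitted effect of over 60% in size.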 The method in brief:
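Assay buffer: 45 mM KH2PO4 pH 8.2, 0.02% Tween-20. hKGA acts on L-glutamine (1 mM solution added); product glutamate is reported by an oxidase/peroxidase Amplex Red coupling, with fluorescence taken at baseline and 30 min.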

For experiment [17], the target named is Glucagon-like peptide 1 receptor (Homo sapiens) (UniProt P43220). As to the kind of experiment: qHTS of GLP-1 Receptor Agonists: LOPAC Validation (AID 624148).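 Note: luminescence from a luciferase reporter switched on by cAMP; 0% is about no effect; higher luminescence signal means agonism.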 The method in brief: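 Agonism scored as increased luciferase luminescence driven by cAMP in HEK293 clones carrying GLP-1R. Cells settled 12 hours, received compound for 4-6 hr at 37 deg C, 5% CO2, and were read after 12 min detection reagent at RT.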
Sequence of Glucagon-like peptide 1 receptor (Homo sapiens) (P43220 whole entry, looked up): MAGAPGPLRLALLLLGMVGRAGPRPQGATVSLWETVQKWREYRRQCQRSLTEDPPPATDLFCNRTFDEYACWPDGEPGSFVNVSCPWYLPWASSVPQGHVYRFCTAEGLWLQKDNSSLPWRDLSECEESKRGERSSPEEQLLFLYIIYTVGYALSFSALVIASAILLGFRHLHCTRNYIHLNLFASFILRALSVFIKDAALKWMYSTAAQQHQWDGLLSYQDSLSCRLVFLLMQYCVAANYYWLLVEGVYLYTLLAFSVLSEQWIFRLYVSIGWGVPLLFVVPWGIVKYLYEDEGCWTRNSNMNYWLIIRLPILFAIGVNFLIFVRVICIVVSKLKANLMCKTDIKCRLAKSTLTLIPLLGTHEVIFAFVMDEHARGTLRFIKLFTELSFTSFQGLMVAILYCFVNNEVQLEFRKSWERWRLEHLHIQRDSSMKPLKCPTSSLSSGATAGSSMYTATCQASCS

The nature of experiment [18]: qHTS of Nrf2 Activators: LOPAC Validation (AID 624149). Note: 0% is about no effect. The method in brief:
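Luminescence read-out of ARE-luciferase activation: AREc32_Fluc cells treated with compounds for 24 hr at 37 deg C, then lysed with Steady-Glo for 30 min at room temperature before reading.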

Experiment [19] in a line: HTS Assay for Allosteric Antagonists of the Human D2 Dopamine Receptor: Hit Validation in HTRF (AID 624455).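 Note: stable D1 dopamine receptor cell line scored for blocking the D1 response; % is set by controls: 0 for no effect and ±100 for the full control effect.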 The method in brief:
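First, antagonism was screened by calcium flux in a force-coupled, inducible Hek293 Trex D2 line challenged with EC80 dopamine. Hits then went into an HTRF assay in cells stably expressing D1, testing inhibition of the D1 response.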
On the technique in general: TR-FRET usually uses a lanthanide donor and a delayed reading to cut background.

Sequence of Tumor necrosis factor (Homo sapiens) (P01375 whole entry, looked up): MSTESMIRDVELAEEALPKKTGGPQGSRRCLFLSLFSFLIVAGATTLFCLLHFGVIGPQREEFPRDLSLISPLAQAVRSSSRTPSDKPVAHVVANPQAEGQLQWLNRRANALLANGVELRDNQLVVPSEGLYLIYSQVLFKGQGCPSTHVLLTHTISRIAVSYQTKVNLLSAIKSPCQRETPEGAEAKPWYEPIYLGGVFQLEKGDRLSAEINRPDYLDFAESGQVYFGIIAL
Sequence of Peroxisome proliferator-activated receptor alpha (Homo sapiens) (Q07869 whole entry, looked up): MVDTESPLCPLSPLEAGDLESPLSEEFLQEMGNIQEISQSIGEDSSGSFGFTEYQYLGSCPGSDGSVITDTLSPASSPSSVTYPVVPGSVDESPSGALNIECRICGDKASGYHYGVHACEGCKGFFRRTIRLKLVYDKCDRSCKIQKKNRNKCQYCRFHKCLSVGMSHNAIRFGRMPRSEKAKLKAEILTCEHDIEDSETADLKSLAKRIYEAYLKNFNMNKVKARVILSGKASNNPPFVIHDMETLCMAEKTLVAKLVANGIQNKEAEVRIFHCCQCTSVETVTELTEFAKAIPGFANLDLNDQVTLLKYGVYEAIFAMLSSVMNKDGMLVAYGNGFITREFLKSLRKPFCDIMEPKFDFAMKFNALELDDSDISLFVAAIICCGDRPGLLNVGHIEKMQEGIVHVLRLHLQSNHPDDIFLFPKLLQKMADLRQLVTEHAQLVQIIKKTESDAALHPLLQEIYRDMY
Sequence of Voltage-gated inwardly rectifying potassium channel KCNH2 (Homo sapiens) (Q12809 whole entry, looked up): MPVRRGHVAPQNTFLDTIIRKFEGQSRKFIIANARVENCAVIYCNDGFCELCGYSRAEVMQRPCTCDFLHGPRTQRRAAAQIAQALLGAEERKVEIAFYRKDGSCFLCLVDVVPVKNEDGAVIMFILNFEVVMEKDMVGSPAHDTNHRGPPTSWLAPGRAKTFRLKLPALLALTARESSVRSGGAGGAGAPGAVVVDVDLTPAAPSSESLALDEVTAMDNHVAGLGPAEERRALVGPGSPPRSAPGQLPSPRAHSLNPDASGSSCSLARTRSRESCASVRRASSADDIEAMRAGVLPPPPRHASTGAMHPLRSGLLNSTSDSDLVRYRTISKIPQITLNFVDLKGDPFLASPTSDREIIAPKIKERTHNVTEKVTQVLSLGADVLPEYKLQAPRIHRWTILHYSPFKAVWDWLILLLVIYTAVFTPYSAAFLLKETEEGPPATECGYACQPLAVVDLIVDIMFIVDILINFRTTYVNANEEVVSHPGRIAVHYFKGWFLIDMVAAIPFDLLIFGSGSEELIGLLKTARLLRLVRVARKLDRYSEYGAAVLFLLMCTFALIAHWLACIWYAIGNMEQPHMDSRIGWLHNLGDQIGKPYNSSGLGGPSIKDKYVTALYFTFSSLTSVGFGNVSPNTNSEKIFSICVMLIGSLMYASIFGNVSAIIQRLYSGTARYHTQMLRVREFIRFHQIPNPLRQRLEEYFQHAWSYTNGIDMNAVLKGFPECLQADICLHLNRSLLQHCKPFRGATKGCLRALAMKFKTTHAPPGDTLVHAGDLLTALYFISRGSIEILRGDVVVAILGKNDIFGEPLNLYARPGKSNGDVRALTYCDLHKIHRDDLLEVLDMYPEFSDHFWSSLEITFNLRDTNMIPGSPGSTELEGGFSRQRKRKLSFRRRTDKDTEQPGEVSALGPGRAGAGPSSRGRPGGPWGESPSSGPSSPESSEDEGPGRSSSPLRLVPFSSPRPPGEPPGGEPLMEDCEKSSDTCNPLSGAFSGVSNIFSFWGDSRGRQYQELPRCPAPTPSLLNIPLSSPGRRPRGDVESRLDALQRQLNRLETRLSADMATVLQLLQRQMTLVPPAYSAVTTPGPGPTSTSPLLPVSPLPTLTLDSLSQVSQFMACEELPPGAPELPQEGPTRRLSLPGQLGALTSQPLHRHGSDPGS
Sequence of Luciferin 4-monooxygenase (Photinus pyralis) (P08659 whole entry, looked up): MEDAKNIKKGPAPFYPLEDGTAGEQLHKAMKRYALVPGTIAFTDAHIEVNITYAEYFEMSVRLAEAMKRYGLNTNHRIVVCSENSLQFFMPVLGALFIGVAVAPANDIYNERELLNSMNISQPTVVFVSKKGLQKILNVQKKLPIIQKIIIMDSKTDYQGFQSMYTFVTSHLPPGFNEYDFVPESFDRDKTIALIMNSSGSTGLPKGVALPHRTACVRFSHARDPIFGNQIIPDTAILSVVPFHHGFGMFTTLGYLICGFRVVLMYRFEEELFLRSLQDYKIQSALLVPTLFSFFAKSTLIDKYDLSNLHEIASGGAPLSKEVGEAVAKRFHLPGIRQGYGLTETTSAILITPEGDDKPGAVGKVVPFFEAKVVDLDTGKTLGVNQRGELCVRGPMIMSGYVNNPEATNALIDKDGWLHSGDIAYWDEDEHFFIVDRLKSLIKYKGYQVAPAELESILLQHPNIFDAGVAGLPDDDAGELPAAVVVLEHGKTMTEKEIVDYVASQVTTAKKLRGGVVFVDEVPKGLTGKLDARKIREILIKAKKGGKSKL
Sequence of Glutaminase kidney isoform, mitochondrial (Homo sapiens) (O94925 whole entry, looked up, canonical isoform): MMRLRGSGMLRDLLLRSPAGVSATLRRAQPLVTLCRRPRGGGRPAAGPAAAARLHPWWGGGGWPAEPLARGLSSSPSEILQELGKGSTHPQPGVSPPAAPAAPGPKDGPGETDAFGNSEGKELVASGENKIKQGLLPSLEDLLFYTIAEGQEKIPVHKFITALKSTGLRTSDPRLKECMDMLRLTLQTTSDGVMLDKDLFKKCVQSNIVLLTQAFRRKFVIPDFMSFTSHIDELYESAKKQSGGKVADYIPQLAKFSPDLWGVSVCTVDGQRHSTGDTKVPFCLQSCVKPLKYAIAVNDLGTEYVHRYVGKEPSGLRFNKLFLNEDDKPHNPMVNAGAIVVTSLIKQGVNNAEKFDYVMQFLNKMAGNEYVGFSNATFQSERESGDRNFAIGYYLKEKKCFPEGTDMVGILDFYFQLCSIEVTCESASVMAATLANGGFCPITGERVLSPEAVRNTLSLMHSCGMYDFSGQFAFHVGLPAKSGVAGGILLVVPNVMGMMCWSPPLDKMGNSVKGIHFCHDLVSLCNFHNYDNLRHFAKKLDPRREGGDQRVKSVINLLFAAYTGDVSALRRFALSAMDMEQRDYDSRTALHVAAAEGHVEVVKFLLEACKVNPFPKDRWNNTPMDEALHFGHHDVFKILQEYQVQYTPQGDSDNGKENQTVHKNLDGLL

On to `NC(=O)C[C@@H](N)C(=O)O`, for which, in [1], the Potency entry is “inactive”.
In the case of `CCCCCCCCCC(=O)O`, in experiment [2], the activity change % (negative = inhibition) is 17.7%. For the same molecule, the result in experiment [3] and in experiment [7] was inactive. Moreover, the Potency entry in [1] and in experiment [4] was “inactive” in each case. The activation is -0.571% and 9.23% in experiment [5]; -1.38% and -1.03% in [6]. Also, the max response in experiment [8] was 5.25% and -0.468%.
`COC(C)=O`: the activity change % (negative = inhibition) in experiment [2] was -1.11%. Also, the call in [3], in experiment [7] and in experiment [9] was inactive. Besides, the Potency entry in experiment [1] and in experiment [4] was “inactive” each time. In addition, the activation in experiment [10] was 0.269%. In addition, the max response in experiment [8] is 6.49%.
As to `CN(C)CCOc1ccccc1Cc1ccccc1` (tested in a mixture with another compound), the Potency result in experiment [1] is “inactive”.
Still for that read-out and setting: the value for `CCCC(CCC)C(N)=O` was “inactive”; that for `C[C@H](/C=C/[C@H](C)C(C)(C)O)[C@H]1CC[C@H]2/C(=C/C=C3C[C@@H](O)C[C@H](O)C3)CCC[C@]12C` was “inactive”.
As to `CC(=O)S[C@@H]1CC2=CC(=O)CC[C@]2(C)[C@H]2CC[C@@]3(C)[C@@H](CC[C@@]34CCC(=O)O4)[C@H]12`, the Potency in experiment [2] is 28.2 µM (active). Besides, the activation is 29.9% in experiment [5] and -3.59% in [10]. The max response in experiment [8] is -2.36%.
As for `Nc1c(CC(=O)O)cccc1C(=O)c1ccccc1`, in experiment [1], the Potency entry was “inactive”.
Same read-out and setting: the value for `CCCCCCCCCCCCCCCCCC(=O)[O][Al]` was “inactive”; that for `OCC(O)COc1ccc(Cl)cc1` (stereo unspecified) was “inactive”; that for `CCN(CC)CCOC(=O)c1ccc(N)cc1Cl` was “inactive”.
For the molecule `Cc1cc(Nc2ccccc2C(=O)O)ccc1Cl`, the Potency in [1] was 16.1 µM (active).
For the molecule `c1ccc2c(CCC3CCNCC3)c[nH]c2c1`, in experiment [1], the Potency entry is “inactive”.
On the same count and under the same terms, for `CCN(CC)c1ccc(N=Nc2ccc(S(=O)(=O)N(C)C)cc2)c(S(=O)(=O)NCC[n+]2ccccc2)c1` the value was “inactive”; for `CC(CC(c1ccccc1)c1ccccc1)NC(C)(C)C` (stereo unspecified), “inactive”; for `CCCCCC(O)/C=C/C=O` (stereo unspecified), “inactive”.
Regarding `CN(C)Cc1ccccc1`, the activity change % (negative = inhibition) in experiment [2] is -0.727%. Besides, the call in [3], in experiment [11], in experiment [12] and in [7] was inactive. In addition, the Potency entry in experiment [1] and in experiment [4] was “inactive” throughout. The activation in [5] is -3.48%; in experiment [6] it was 0.946%; in experiment [10] it was -1.16%. Also, in [8], the max response was -9.3%.
In the case of `O=C(O)CC(O)(CC(=O)O)C(=O)O`, the result in experiment [3], in experiment [11], in experiment [12], in experiment [7] and in experiment [9] was inactive. In addition, the Potency entry in experiment [1] is “inactive”. The activation is -3% and -0.0659% and -0.0181% in experiment [5]; -0.675% and 0.892% and -1.06% in [6]; 0.406% and -1.76% and 1.69% in [10]. Moreover, the max response in [8] was -3.03% and 0.0721% and -1.17%.
Regarding `NCCCC(=O)O`, the molecule was classed as inactive in experiment [3], in experiment [15], in [16], in experiment [17], in experiment [18] and in experiment [19]. Besides, the Potency entry in [1], in [13] and in experiment [14] was “inactive” throughout.
In the case of `O=P(O)(O)C(Sc1ccc(Cl)cc1)P(=O)(O)O`, the Potency entry in [1] was “inactive”.
Same read-out and setting: the value for `C1CNCCN1` was “inactive”; that for `CCCC(=O)N1CCCN(c2nc(N)c3cc(OC)c(OC)cc3n2)CC1` was “inactive”.

Source of the values: PubChem BioAssay (NCATS).
